Shown is part of a subset that was picked to be rich in hits.
ALOX12 inh: Primary qHTS assay for inhibitors of human arachidonate 12S-lipoxygenase (ALOX12): Round 2 | Polyunsaturated fatty acid lipoxygenase ALOX12 (Homo sapiens), P18054 | purified 12hLO, xylenol orange hydroperoxide absorbance | Potency, µM (series often up to 108 µM), for the others: at the top dose activity change, negative = inhibition, most hits filed as inhibitors | 1.1% of 580,000 active | AID 1671190, 2021; also: potency is read from the fitted curve at half-maximal effect
Target sequence (P18054 whole entry, looked up): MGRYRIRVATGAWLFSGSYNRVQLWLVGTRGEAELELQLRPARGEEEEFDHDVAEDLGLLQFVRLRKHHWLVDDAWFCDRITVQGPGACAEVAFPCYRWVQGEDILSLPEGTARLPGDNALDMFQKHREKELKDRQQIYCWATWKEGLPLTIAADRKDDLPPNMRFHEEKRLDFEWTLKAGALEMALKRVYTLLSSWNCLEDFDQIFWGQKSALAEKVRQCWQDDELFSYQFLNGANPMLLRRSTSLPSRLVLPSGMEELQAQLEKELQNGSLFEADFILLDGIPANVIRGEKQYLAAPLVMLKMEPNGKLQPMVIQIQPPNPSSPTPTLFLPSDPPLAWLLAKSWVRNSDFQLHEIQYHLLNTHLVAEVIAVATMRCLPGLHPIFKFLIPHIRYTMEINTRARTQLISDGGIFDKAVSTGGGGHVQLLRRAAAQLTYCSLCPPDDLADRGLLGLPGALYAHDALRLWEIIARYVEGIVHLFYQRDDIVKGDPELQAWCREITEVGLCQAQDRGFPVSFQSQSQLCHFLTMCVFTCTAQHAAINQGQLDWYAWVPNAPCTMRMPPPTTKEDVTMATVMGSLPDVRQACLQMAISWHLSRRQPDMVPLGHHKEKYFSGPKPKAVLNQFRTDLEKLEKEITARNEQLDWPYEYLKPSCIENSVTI
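Purified human 12hLO (150 nM final) in 25 mM Hepes, 0.01% Triton X-100, pH 7.0 was preincubated 15 min at room temperature with compound. Then 40 uM arachidonic acid was added, 30 min. Hydroperoxide was read by Fe-XO absorbance ratio 573/405 nm.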
IL-1B inflam inh: qHTS for Inhibitors of Inflammasome Signaling: IL-1-beta AlphaLISA Primary Screen | activity change, % at 57.5 µM | THP-1 LPS/ATP IL-1B secretion, AlphaLISA, 16 h; stronger effect = lower value | 4.7% of 360,000 active; in the data active = activity change below about -50%; inconclusive = mostly about -30% to -49%
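Secreted IL-1B measured by AlphaLISA bead assay after 16 h compound exposure of THP-1 cells; compounds (final up to 57.5 uM) added 1 h before LPS (250 ng/mL) and ATP (1.25 mM) stimulation; lower signal means less secretion.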
TDP1 cell CPT: qHTS for Inhibitors of human tyrosyl-DNA phosphodiesterase 1 (TDP1): qHTS in cells in presence of CPT | 12% of 420,000 active | chicken DT40 Tdp1-/-;hTDP1 cells + 20 nM CPT, ATP luminescence, 48 h | Potency, µM (doses to about 46.2 µM), for inactives: top-dose activity change, negative = growth inhibition, usual class: inhibitors; also: potency is read from the fitted curve at half-maximal effect; nearly all actives have a fitted effect of over 55% in size
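Cell growth measured by CellTiter-Glo luminescence after a minimum 48 h, 37 C compound exposure with 20 nM CPT in Tdp1-knockout DT40 cells stably expressing hTDP1, seeded 400/well; qHTS titration format.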
HT1080 IDH1KD tx: qHTS for induction of synthetic lethality in tumor cells producing 2HG: qHTS for the HT-1080-IDH1KD cell line; Potency, µM (titrated, usually from 46.1 µM), for the others: top-dose activity, negative = toxicity, actives largely listed as cytotoxic; 2% of 360,000 active; AID 686971, 2013; HT-1080 IDH1 knockdown viability, ATP luminescence, 48 h;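 also: potency is read from the fitted curve at half-maximal effect; 0% = DMSO wells and -100% = cell-free medium wells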
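Luminescent ATP read-out (CellTiter-Glo, 10 min at room temperature) after 48 h compound exposure at 37 °C gave viability of IDH1-knockdown HT-1080 cells. Activity was normalised to DMSO and cell-free wells, then fitted as concentration-response curves.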
TDP1 cell noCPT: qHTS for Inhibitors of human tyrosyl-DNA phosphodiesterase 1 (TDP1): qHTS in cells in absence of CPT; DT40 Tdp1-/- hTDP1 cells, no CPT, ATP luminescence, 48 h; Potency, µM (series often up to 46.2 µM), inactives show at the top dose activity change, negative = growth inhibition, hits mostly inhibitors; 15% of 420,000 active; also: potency is read from the fitted curve at half-maximal effect; nearly all actives have a fitted effect of over 55% in size
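Seeded 400 DT40-hTDP1 cells/well (vehicle DMSO, no 20 nM CPT); pinned compounds; ≥48 hr at 37 °C; CellTiter-Glo luminescence as viability measure.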
HT1080NT lethal: qHTS for induction of synthetic lethality in tumor cells producing 2HG: qHTS for the HT-1080-NT fibrosarcoma cell line. HT-1080-NT fibrosarcoma viability, CellTiter-Glo ATP luminescence, 48 h. Potency, µM (top dose mostly 46.1 µM), without a hit: top-dose activity, negative = less viability, usual class: cytotoxic. 1.6% of 360,000 active;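 also: NT is the 2HG producing partner of a matched IDH1 knockdown line; potency is read from the fitted curve at half-maximal effect; 0% = DMSO-treated cells and -100% = media-only wells without cells; nearly all actives have a fitted effect of over 55% in size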
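HT-1080-NT; 750 cells/well; 5% FBS RPMI; 48 h compound, 37 degrees C; CellTiter-Glo luminescence; curve fitting and curve-class assignment.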
Active calls of the source: *; ? = inconclusive; / = not tested or not shown; [ ] = remark or other dose. Unless noted, calls follow the shape of the dose curve; as a rule, active = well fitted curve in the direction sought with a large enough effect; inconclusive = small, poorly fitted or top-dose-only effect, or another doubt; inactive = no such curve, though single readings can be large; an effect the other way counts as inactive or inconclusive. Unless noted, % is scaled to controls: 0 for no effect and ±100 for the full control effect.

SMILES	ALOX12 inh	IL-1B inflam inh	TDP1 cell CPT	HT1080 IDH1KD tx	TDP1 cell noCPT	HT1080NT lethal
O=[N+]([O-])c1cc([N+](=O)[O-])c(Oc2ccc(F)cc2)cc1NN1CCCCC1	-8%	29	-14%	2%	-8%	-8%
O=C(NCC1CCCC(CNC(=O)N2CCc3ccccc32)C1)N1CCc2ccccc21 (configuration not stated)	0%	?	-25%	20µM*	-27%	?
NS(=O)(=O)c1ccc(CCNC(=O)CSc2nc3c(sc(=S)n3-c3ccccc3)c(=O)[nH]2)cc1	-13%	39	-9%	13%	-14%	10%
Nc1ccc(/C=C/C(=O)c2cccs2)cc1	?	-109*	8%	-19%	?	-26%
Cc1nc(C)c(C(=O)N2CCCC(C(=O)c3ccc(Cl)cc3C)C2)s1 (configuration not stated)	-29%	17	18µM*	-2%	?	-2%
COC(=O)C1=CN(c2cccc(OCc3ccccc3)c2)C(N)=C(C#N)C1c1ccccc1 (configuration not stated)	3%	8	?	1%	?	3%
O=C(NCC(F)(F)F)c1cc2c(c(-c3cccc(-c4ccccc4F)c3)n1)[C@@H](CCO)N(C(=O)CC1CC1)C2	?	?	?	21µM*	?	?
Cc1ccc(NC(=O)/C=C/C(=O)O)c([N+](=O)[O-])c1	-21%	13	-9%	3%	0%	1%
COc1ccc(-c2cn(Cc3ccc(C(=O)c4ccccc4)cc3)nn2)cc1	7%	20	2.1µM*	?	7.3µM*	?
COC(=O)CC(NC(=O)CNC(=O)c1ccc(N2CCCC2=O)cc1)c1ccc(Cl)cc1 (configuration not stated)	26%	/	/	/	/	/
O=C(NCC1CC1)c1ccc2nc(-c3ccoc3)c(-c3ccoc3)nc2c1	/	/	?	/	11µM*	/
COCC(=O)N1CCN2C(=O)c3cc(-c4cccc(C(F)(F)F)c4)ccc3NC(=O)[C@H]2C1	-5%	/	/	/	/	/
Cc1ccc(O)c(CNc2cnc3ccccc3c2)c1	-8%	-88*	-20%	?	?	-14%
CCc1ccc(NC(=O)CSC2=Nc3ccccc3C3=NC(CC(=O)NCc4ccc5c(c4)OCO5)C(=O)N23)cc1 (configuration not stated)	-29%	/	?	/	23µM*	/
Cc1ccc(S(=O)(=O)Oc2ccc3c(c2)O/C(=C\c2cccnc2)C3=O)cc1	/	-9	?	-15%	21µM*	11%[9.24 µM]
CCOC(=O)c1ccc(NC(=O)CN(Cc2ccc(C)cc2)S(=O)(=O)c2ccc(C)cc2)cc1	-20%	/	13µM*	/	13µM*	/
CC(C)c1ccccc1NC(=S)NC1CCN(Cc2ccccc2)CC1	-11%	?	?	1%	?	0%
Cc1nc(C2CCCN(C(=O)COC(C)C)C2)cc(N2CCOCC2)n1 (configuration not stated)	41%	/	/	/	/	/
CN(CC(=O)Nc1ccc(Cl)cc1)C1CCCCC1	?	5	-12%	-7%	?	-4%
NC(c1csc(NC(=O)Nc2cccc(Cl)c2)n1)C1CCCCC1 (configuration not stated)	?	-96*	18µM*	18µM*	?	18µM*
COc1ccc(-c2cc(NC=O)c3ncc(-c4ccc(C(C)=O)cc4)n3c2)cc1OC	5%	-70*	16µM*	13µM*	18µM*	16µM*
CCC(=O)OC1(C)C(=O)C2=COC(c3ccc(OC)cc3)=CC2=C(Br)C1=O (configuration not stated)	50µM*	33	14%	6%	-23%	12%
COC(=O)C(Cc1ccc(O)cc1)NC(=O)c1nn(CC(C)C)c(=O)c2ccccc12 (configuration not stated)	7%	/	/	/	/	/
Cc1c(C)c2c(c(C)c1O)CCC(C)(COc1ccc(CC3SC(=O)NC3=O)cc1)O2 (configuration not stated)	?	/	13µM*	/	13µM*	/
CCS/C(N)=N/N=C/c1cc(C)ccc1O	0%	-55*	0.58µM*	?	0.82µM*	-3%
SMILES	ALOX12 inh	IL-1B inflam inh	TDP1 cell CPT	HT1080 IDH1KD tx	TDP1 cell noCPT	HT1080NT lethal
Cc1ccc(Sc2nnc(Cc3ccccc3)c3ccccc23)cc1	?	-89*	26µM*	-11%	23µM*	-5%[9.24 µM]
CN1CCN2C[C@@H](NC(=O)c3ccc(C#CC(C)(C)O)o3)C[C@H]2C1	58%	/	/	/	/	/
Cc1c(C(=O)NCc2ccc(F)cc2)sc2nc(-c3ccccc3)cn12	-29%	/	18µM*	/	?	/
CC1(C)N=C(N)N=C(N)N1CCCCc1ccccc1	-10%	10	2.1µM*	0.15µM*	0.52µM*	?
O=C(CCCN1C(=O)/C(=C/c2ccccc2Cl)SC1=S)NNC(=O)c1ccccc1	5%	-102*	18µM*	10%	16µM*	5%
Cc1ccc(S(C)(=O)=O)cc1C(=O)N1CC(C(N)=O)Oc2ccccc21 (configuration not stated)	30%	17	-1%	23%	-1%	23%
O=C1CC2(CCN(C(=O)CCn3cc(Cl)cn3)C2)C(=O)N1 (configuration not stated)	3%	/	/	/	/	/
CC1=NS(=O)(=O)N(Cc2ccc(F)c(F)c2)C=C1C(=O)O	20%	/	/	/	/	/
CCOc1ccc(S(=O)(=O)Nc2cccc(C(=O)N(C)CC(=O)Nc3ccc(OC)cc3)c2)cc1	10%	5	-26%	-6%	-30%	-3%
COc1ccc(NC(=O)C2CCCN(C(=O)NC3CCCCC3)C2)cc1OC (configuration not stated)	-15%	-15	-3%	10%	-4%	1%
